AmpC no deterg = qHTS Inhibitors of AmpC Beta-Lactamase (assay without detergent); Potency, µM (series often up to 57.1 µM), inactives show at the highest dose activity change, negative = inhibition, most hits filed as inhibitors; AID 485341, 2010; AmpC nitrocefin hydrolysis, absorbance 480 nm, 0.0001% Triton; 330,000 compounds, 0.52% hits; P00811;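 also: potency is read from the fitted curve at half-maximal effect; plate controls were no compound for no effect and no enzyme for full effect; nearly all actives have a fitted effect of over 20% in size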
Target sequence (P00811 whole entry, looked up): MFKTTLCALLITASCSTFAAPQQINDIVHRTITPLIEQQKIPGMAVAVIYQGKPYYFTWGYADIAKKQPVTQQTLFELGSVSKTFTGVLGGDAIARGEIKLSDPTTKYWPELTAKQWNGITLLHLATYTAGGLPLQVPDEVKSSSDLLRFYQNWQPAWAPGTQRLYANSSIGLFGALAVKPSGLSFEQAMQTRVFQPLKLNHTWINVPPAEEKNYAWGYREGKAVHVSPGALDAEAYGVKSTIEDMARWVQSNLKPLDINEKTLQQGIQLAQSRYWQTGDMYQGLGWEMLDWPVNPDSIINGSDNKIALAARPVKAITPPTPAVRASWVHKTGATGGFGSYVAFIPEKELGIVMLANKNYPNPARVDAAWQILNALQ
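AmpC (5.3 nM in the dispensed reagent) in 20 mM phosphate pH 7.0 with 0.01% (detergent screen) or 0.0001% Triton X-100 was preincubated with compounds for 15 min at room temperature. Nitrocefin was then added from an 800 uM solution, and hydrolysis was followed at 480 nm.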
HCV inh = qHTS Assay for Inhibitors of Hepatitis C Virus (HCV). 340,000 compounds, 3.4% hits. Potency, µM (highest dose often 41.8 µM), without a hit: at the top dose activity change, negative = inhibition, usual class: inhibitors. Huh7.5.1 HCVcc-Cre infection, luciferase reporter, 44 h; also: potency is read from the fitted curve at half-maximal effect
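Infectious HCVcc-Cre (~0.5 moi) was added to cells just after compound, with cells seeded 4 h earlier at 1,000 per well. Luciferase activity after 44 h culture reported infection; substrate was incubated 15 min at room temperature before reading.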
AmpC detergent = qHTS Inhibitors of AmpC Beta-Lactamase (assay with detergent). AmpC hydrolysis of nitrocefin, absorbance 480 nm, 0.01% Triton. 370,000 compounds, 0.041% hits. Potency, µM (titrated, usually from 114 µM), inactives show at the highest dose activity change, negative = inhibition, hits mostly inhibitors. P00811;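 also: potency is read from the fitted curve at half-maximal effect; 0% = no-compound wells and -100% = no-enzyme wells; nearly all actives have a fitted effect of over 25% in size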
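20 mM phosphate pH 7.0 + 0.01% (detergent screen) or 0.0001% Triton X-100; 5.3 nM AmpC reagent; cpd preinc 15 min RT; nitrocefin (800 uM stock) to start; A480 q20 s × 4 min; Activity was normalised to no-enzyme and no-compound control wells.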
FMDV inh = High Throughput Screening for Foot and Mouth Disease Virus Antivirals; FMDV antiviral cell-based qHTS; Potency, µM (top dose mostly 57.9 µM), for the others: at the highest dose activity change, negative = inhibition, usual class: inhibitors; 410,000 compounds, 1.2% hits; calls by dose curve; tested in HEK293T cells; also: read-out not given here; potency is read from the fitted curve at half-maximal effect; nearly all actives have a fitted effect of over 45% in size
HCMV inh = qHTS Assay for inhibitors of the human cytomegalovirus (HCMV) | HFF cells, HCMV-luciferase reporter, 72 h; active compounds read low | activity change, negative = inhibition, % at 57.5 µM | 410,000 compounds, 4.5% hits; in the data active = activity change below about -60%; inconclusive = no clear call, values can overlap the other calls; inactive = above about -39%
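Compounds were evaluated in HFFs infected with an HCMV luciferase reporter virus (MOI 1 PFU/cell). Luciferase in lysates collected 72 h post infection served as the replication measure.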
The depositor's hits bear a star; u = inconclusive; x = not tested or not shown; + = active, no number; [ ] = dose if it differs, or a comment. Most compounds without a hit are left out; they make up all but 7.3% or so of the library. Unless noted, calls follow the shape of the dose curve; as a rule, active = well fitted curve in the direction sought with a large enough effect; inconclusive = small, poorly fitted or top-dose-only effect, or another doubt; inactive = no such curve, though single readings can be large; an effect the other way counts as inactive or inconclusive. Unless noted, % is scaled to controls: 0 for no effect and ±100 for the full control effect.

SMILES	AmpC no deterg	HCV inh	AmpC detergent	FMDV inh	HCMV inh
CC1(C)Cc2c(C#N)c(N3CCN(C(=O)c4ccccc4)CC3)nc(Cc3ccccc3)c2CO1	-23.3%	10.4%	2.1%	-28.7%	-20.7
N#Cc1cccc(C(c2nnnn2C2CCCC2)N2CCC(Cc3ccccc3)CC2)c1 (centres undefined)	-17.2%	u	u	-2.8%	-35.5
Oc1ccc(/C=N/Nc2cc(N3CCCC3)nc(N3CCCC3)n2)cc1	-27.2%	u	-5.8%	x	u
Cc1ccc(S(=O)(=O)N(C)CC(=O)OCC(=O)NCCN2C(=O)CSC2=O)cc1	0.7%	14.1%	1.4%	-16.9%	0.0
CCN1CCN(CCCNC(=O)c2ccc3c(c2)N(Cc2ccccc2)CCS3)CC1	109.3%	10µM*	2.7%	-3.3%	-32.5
CN(C)S(=O)(=O)N1CCC(Oc2ccc(C(=O)NC3Cc4ccccc4C3)cc2)CC1	19.1%	3.55µM*	-11.3%	u	-81.5*
COc1ccc(/C=N/Nc2nc(N3CCCCC3)nc(N3CCCCC3)n2)cc1[N+](=O)[O-]	-29.7%	3.55µM*	-7.2%	-24.7%	-74.2*
CCOc1ccc(NC(=O)C2=NN(c3ccccc3)C(=O)CC2)cc1S(=O)(=O)N1CCCCC1	78.3%	10.7%	0.9%	-20.5%	-9.0
Cc1ccc(-n2c(C)nc3c(cnn3-c3ccc(F)cc3)c2=O)cc1	-15.4%	u	-9.5%	u	-83.4*
Cc1ncc([N+](=O)[O-])n1CC(=O)Nc1cc(Cl)ccc1Cl	-13.5%	8.1%	-5.8%	-13.1%	-27.2
CCCCN(C(=O)c1ccc2c(c1)S(=O)(=O)N=C1CCCCCN12)c1c(N)n(CC(C)C)c(=O)[nH]c1=O	x	16.9%	x	-11.8%	15.4
O=C(NC(Sc1ccc(Cl)cc1)C(=O)O)c1ccccc1 (centres undefined)	x	x	x	-4.9%	4.7
COc1ccc(C(=O)NCC(C)(C)N2CCOCC2)cc1S(=O)(=O)NCc1ccc(Cl)cc1	x	u	x	-4.1%	-67.2*
CCCCn1c(=O)c(-[n+]2ccccc2)c([O-])c2ccccc21	-3.0%	14.0%	-8.1%	-12.3%	-61.6*
CCC1CN(CCNC(=O)c2scc3c2OCCO3)Cc2cc(OC)ccc2O1 (centres undefined)	x	x	x	27.0%	x
CCCC(C)C(=O)Nc1ccc(Cl)cc1Cl (centres undefined)	-26.5%	-21.8%	u	2.8%	-77.8*
Cc1ccc(/C=N/NC(=O)CNC(=O)COc2ccccc2)cc1	-25.5%	1.7%	u	0.0%	-61.3*
COCCN=c1scc(-c2ccco2)n1/N=C/c1ccc(O)c(O)c1O	u	-13.8%	-5.4%	20.8%	-29.7
CCc1ccc(/C=C2\SC(=S)N(CCCC(=O)Nc3ccccc3C(=O)O)C2=O)cc1	-32.4%	1.4%	0.8%	0.0%	+
Nc1ccc(C(=O)N/N=C/c2cn(Cc3ccc(F)cc3)c3ccccc23)cc1	-39.9%	-16.9%	-12.6%	-19.6%	15.1
CCOc1ccc(C(c2c(O)cc(C)n(Cc3ccco3)c2=O)N2CCN(c3ccccc3)CC2)cc1 (centres undefined)	x	x	-1.7%	u	7.0
Cc1ccccc1N1C(=O)CC1(C#N)c1ccc(OCc2ccccc2)cc1 (centres undefined)	4.4%	-28.9%	1.2%	-8.3%	-84.8*
CC1CCN(S(=O)(=O)c2ccc(NC(=O)c3ccncc3)cc2)CC1	54.1%	11.2µM*	-0.3%	u	-64.0*
Fc1ccccc1COc1ccc(Br)cc1CNCc1ccncc1	73.0%	-13.3%	-8.1%	31.6µM*	-23.9
COc1cc(/C=N/Nc2ccc(S(N)(=O)=O)cc2)cc(OC)c1OC	-16.9%[11.4 µM]	10µM*	-17.5%	28.2µM*	4.1
CCc1cc2c(-c3ccccc3)cc(=O)oc2cc1OC(=O)c1cccs1	-12.2%	-7.6%	u	9.9%	u
CCOC(=O)N1CCC(NC(=O)c2cnc3n(c2=O)CCS3)CC1	-14.0%	17.4%	2.0%	-8.1%	-60.7*
COc1ccccc1/C=C/C1(C(=O)NC2CCCC2)CC(=O)N1c1ccc(C)cc1 (centres undefined)	47.6%	u	-7.4%	-20.7%	-98.4*
NS(=O)(=O)c1cccc(NC(=O)c2cccc(S(=O)(=O)N3CCCCCC3)c2)c1	-21.7%	u	x	-16.0%	-11.5

Compound activity as filed in PubChem BioAssay.
